PubChem BioAssay (EPA / NIEHS)
Results filed as inconclusive are left out. Activity calls are given as the source filed them. Rule for the calls: active = hit-call score of the fitted dose curve at least 0.9, where 1 is the maximum; inconclusive = response in the unintended direction; inactive = score below 0.9.

What follows are compounds tested against human Rho Associated Coiled-coil Containing Protein Kinase 1 (ROCK1), ROCK1 (gene 6093) (UniProt Q13464) (assay: NVS_ENZ_hROCK1: NovaScreen (NVS) Enzymatic Assay for human Rho Associated Coiled-coil Containing Protein Kinase 1 (ROCK1) (AID 2283214)).
Method in brief: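 Compounds first run in duplicate at 25 uM against recombinant human ROCK1, then followed in concentration series. Kinase activity was read 1 h post-dosing by fluorescence with mobility-shift separation, as signal loss relative to DMSO.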

human Rho Associated Coiled-coil Containing Protein Kinase 1 (ROCK1), ROCK1 (gene 6093), sequence (Q13464 whole entry, looked up): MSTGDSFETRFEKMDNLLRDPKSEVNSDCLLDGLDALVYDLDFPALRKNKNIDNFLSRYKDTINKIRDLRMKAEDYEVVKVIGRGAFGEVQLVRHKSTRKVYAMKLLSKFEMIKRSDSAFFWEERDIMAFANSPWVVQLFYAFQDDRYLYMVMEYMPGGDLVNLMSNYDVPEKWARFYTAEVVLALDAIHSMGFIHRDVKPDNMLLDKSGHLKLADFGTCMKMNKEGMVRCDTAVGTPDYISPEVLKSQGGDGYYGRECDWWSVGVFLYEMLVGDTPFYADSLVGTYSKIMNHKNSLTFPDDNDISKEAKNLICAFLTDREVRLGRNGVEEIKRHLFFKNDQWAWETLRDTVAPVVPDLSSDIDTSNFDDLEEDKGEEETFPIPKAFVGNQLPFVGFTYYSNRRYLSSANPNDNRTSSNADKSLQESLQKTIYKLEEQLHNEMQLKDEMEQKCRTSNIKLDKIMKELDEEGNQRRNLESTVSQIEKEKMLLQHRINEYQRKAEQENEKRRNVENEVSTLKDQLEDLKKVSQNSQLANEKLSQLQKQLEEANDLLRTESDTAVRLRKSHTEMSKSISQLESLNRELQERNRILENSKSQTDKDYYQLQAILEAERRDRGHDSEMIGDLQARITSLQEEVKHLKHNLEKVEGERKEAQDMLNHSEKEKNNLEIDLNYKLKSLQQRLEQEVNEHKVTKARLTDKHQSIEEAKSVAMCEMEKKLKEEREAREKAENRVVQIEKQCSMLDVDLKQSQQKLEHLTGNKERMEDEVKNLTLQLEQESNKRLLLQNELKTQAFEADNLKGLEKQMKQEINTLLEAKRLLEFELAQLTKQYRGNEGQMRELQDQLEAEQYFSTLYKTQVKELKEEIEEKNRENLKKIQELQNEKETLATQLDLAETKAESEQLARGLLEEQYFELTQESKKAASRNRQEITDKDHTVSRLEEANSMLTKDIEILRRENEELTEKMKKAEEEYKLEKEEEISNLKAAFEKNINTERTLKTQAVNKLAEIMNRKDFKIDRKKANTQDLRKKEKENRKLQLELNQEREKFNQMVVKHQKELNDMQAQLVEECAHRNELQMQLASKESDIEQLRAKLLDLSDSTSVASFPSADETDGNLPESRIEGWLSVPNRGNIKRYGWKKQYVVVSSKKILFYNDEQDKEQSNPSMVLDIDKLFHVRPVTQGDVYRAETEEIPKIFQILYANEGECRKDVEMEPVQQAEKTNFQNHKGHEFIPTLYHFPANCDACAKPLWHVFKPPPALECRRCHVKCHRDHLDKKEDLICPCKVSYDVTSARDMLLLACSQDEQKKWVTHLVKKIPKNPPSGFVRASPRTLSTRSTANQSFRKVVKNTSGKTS

Structure (SMILES) | outcome
CC(=O)OCCOCCOCCOC(C)=O | inactive
CCCCCCCCCCCCCCCCCC(=O)O | inactive
Cc1ccc(C)c(O)c1C | inactive
Cc1nc(C)nc(N2C[C@@H](C)N(c3ccnc([C@@H](C)O)n3)[C@@H](C)C2)n1 | inactive
Cc1cccc([N+](=O)[O-])c1C | inactive
